# Screening results (PubChem BioAssay)
# The full list was thinned out, with hits kept by preference.
# IMPase Li inh: qHTS Assay for Identifying the Cell-Membrane Permeable IMPase Inhibitors: Potentiation with Lithium; CHO-M1 cells, IP1 TR-FRET (IP-One), carbachol + lithium; Potency, µM (titrated, usually from 59.4 µM), inactives show at the highest dose activity, negative = IMPase inhibition, usual class: inhibitors; 210,000 compounds, 0.35% hits; AID 1457, 2008;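 note: IP1 builds up when IMPase is blocked and the TR-FRET signal falls; potency is the fitted concentration of half-maximal effect; plate controls were basal vehicle for no effect and high inhibitor control for full effect; nearly all actives have a fitted effect of over 50% in size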
#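 CHO cells stably expressing M1 receptor (2000/well, cultured 16–30 h) treated 30 min at 37C with compound plus low lithium. Cytosolic IP1 by TR-FRET (665/620 ratio and 620 channel) after 10 min lysis; AC50 by Hill fit.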
# IMPase inh: qHTS Assay for Identifying the Cell-Membrane Permeable IMPase Inhibitors. CHO-M1 cells, IP1 accumulation, HTRF TR-FRET ratio. Inositol monophosphatase 1 (Rattus norvegicus), P97697. 120,000 tested, under 10 active. inhibition (IP1 accumulation), % at 46.1 µM. AID 901, 2007; active = well fitted curve in the direction sought with a large enough effect in the signal ratio, not every such curve was filed as active; inconclusive = small, poorly fitted or top-dose-only effect, or a change in a side signal; inactive = no such curve, though single readings can be large or run the other way; the % refers to the signal ratio;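 note: cells stimulated with carbachol in lithium chloride buffer; plate controls were DMSO basal wells for no effect and reference inhibitor wells for full effect; higher means more IMPase inhibition seen as more IP1 and lower FRET ratio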
# Target sequence (P97697 whole entry, looked up): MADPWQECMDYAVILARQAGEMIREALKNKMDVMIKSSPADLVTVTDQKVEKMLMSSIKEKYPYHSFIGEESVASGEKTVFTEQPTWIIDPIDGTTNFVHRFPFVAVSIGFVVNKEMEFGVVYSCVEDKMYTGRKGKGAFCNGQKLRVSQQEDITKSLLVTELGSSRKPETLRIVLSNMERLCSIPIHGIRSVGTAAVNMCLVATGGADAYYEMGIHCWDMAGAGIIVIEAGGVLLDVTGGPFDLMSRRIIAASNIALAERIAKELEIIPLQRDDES
#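 In this qHTS, compounds (final up to 46 uM) act on CHO-M1 cells that are then activated through the M1 receptor with carbachol, in pH 7.4 buffer containing 50 mM LiCl, for 30 min. IP1 accumulation is quantified by the IP-One immunoassay.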
# ALOX15B inhib: qHTS Assay for Inhibitors of 15-hLO-2 (15-human lipoxygenase 2) | Polyunsaturated fatty acid lipoxygenase ALOX15B (Homo sapiens), O15296 | purified 15hLO-2, xylenol orange hydroperoxide absorbance | Potency, µM (titrated, usually from 57.1 µM), for the others: top-dose activity change, negative = inhibition, usual class: inhibitors | 110,000 compounds, 0.56% hits; note: potency is the fitted concentration of half-maximal effect; nearly all actives have a fitted effect of over 60% in size
#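 Read-out: hydroperoxide product oxidises ferrous iron, measured as xylenol orange complex via the 573-to-405 nm absorbance ratio after 30 min. Reaction: 50 nM enzyme, 15 min compound preincubation, 45 uM arachidonic acid, 90 min RT, Hepes pH 7.5 with Triton X-100.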
# ALOX12 inhib: qHTS Assay for Inhibitors of 12-hLO (12-human lipoxygenase); Potency, µM (series often up to 57.1 µM), without a hit: at the top dose activity change, negative = inhibition, usual class: inhibitors; 150,000 compounds, 0.12% hits; Polyunsaturated fatty acid lipoxygenase ALOX12 (Homo sapiens), P18054; AID 1452, 2008; purified 12-hLO, xylenol orange hydroperoxide absorbance; note: potency is the fitted concentration of half-maximal effect; nearly all actives have a fitted effect of over 55% in size
#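 Hydroperoxide output read as Fe(III)-xylenol orange absorbance, 573-to-405 nm ratio, after 30 min reaction with 40 uM arachidonic acid. Enzyme: 150 nM purified human 12hLO, 15 min compound preincubation; 25 mM Hepes pH 7.0, room temperature.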
# Active calls of the source: *; ? = inconclusive; . = no result given; [ ] = another dose, or the depositor's remark. Unless noted, calls come from the whole dose curve; as a rule, active = well fitted curve in the direction sought with a large enough effect; inconclusive = small, poorly fitted or top-dose-only effect, or another doubt; inactive = no such curve, though single readings can be large; an effect the other way counts as inactive or inconclusive. Unless noted, % is set by controls: 0 for no effect and ±100 for the full control effect.
SMILES,IMPase Li inh,IMPase inh,ALOX15B inhib,ALOX12 inhib
c1ccc(CCNc2nc3ccccc3n3nnnc23)cc1,3.55µM*,?,-7.2%,3.0%
COCCN1C(=O)C(=O)/C(=C(/O)c2ccc(OC(C)C)cc2)C1c1cccnc1 (centres undefined),10µM*,-18.3,0.1%,-0.5%
COc1cccc(/C=N/NC(=O)c2cc(-c3ccc(C)cc3)n[nH]2)c1O,.,.,.,-3.2%
O=c1c2nccnc2[nH]c(=S)n1Cc1ccccc1,-4.5%,.,.,.
O=C(O)CCCN1C(=O)/C(=C/c2ccc(-c3nc4ccccc4s3)o2)SC1=S,14.7%,4.0,15.8µM*,1.8%
CC(C)NS(=O)(=O)c1ccc(NC(=S)NC(=O)c2ccc(-c3ccccc3)cc2)cc1,16.6%[38.3 µM],-0.8,20µM*,?
CN(C)C(=O)c1ccc(-c2ccc3ncnc(Nc4ccccc4)c3c2)cc1,14.7%,.,-4.0%,.
N#C/C(=C\c1ccc(N2CCOCC2)o1)C(=O)Nc1ccc(O)cc1,8.6%,.,.,.
O=C(O)c1cc(-c2cccnc2)nc2ccc(Br)cc12,2.82µM*,.,.,.
CC(C)(C)c1ccc(O)c(/C=N\O)c1,1.0%[38.3 µM],-6.3,-5.7%,-13.3%
O=C(O)CC[P+](c1ccccc1)(c1ccccc1)c1ccccc1,6.4%,.,3.3%[11.4 µM],7.2%[11.4 µM]
O=C(Nc1cccc(-c2nc3ncccc3o2)c1)c1sc2cc(Cl)ccc2c1Cl,11.2µM*,-0.8,-27.3%,-5.2%
COC(=O)c1ccc(C2/C(=C(/O)c3ccc(OC(C)C)cc3)C(=O)C(=O)N2c2cc(C)on2)cc1 (centres undefined),10µM*,-15.4,0.4%,3.8%
Nc1nc(Cl)cc(NCCO)n1,-7.4%,.,-1.4%[11.4 µM],-4.2%[11.4 µM]
COC(=O)c1ccc2c(c1)C(C)(C)C(/C=C/c1ccc(O)cc1)=[N+]2C,54.0%[38.3 µM],4.0[1.84 µM],-16.4%[11.4 µM],-24.7%
CC(=O)C=NCC(=O)O,-4.8%,.,-7.0%[11.4 µM],0.5%[11.4 µM]
N#Cc1c(-c2ccc(Br)cc2)cc(-c2cccnc2)nc1N,22.4µM*,.,.,-1.6%
CSc1ccccc1-c1nnc(-c2ccc(Cl)cc2Cl)o1,?,2.0,-8.7%,1.1%
N#C/C(=C/c1ccc(N2CCCCCC2)o1)c1cccc(F)c1,107.8%[38.3 µM],16.8,7.94µM*,?
CCc1cc2cc3c(cc2nc1SCC(=O)Nc1nnc(C)s1)OCCO3,12.6µM*,18.9[1.84 µM],-16.2%[11.4 µM],8.9%
c1cncc(-c2nn[nH]n2)c1,4.1%[38.3 µM],2.8,-9.0%,-2.3%
CCOC(=O)Cn1c(=S)[nH]c2c(oc3ccc(Cl)cc32)c1=O,8.91µM*,?,-25.6%,1.7%
COC(=O)C1=C(C(=O)OC)[C@@H]2Nc3ccccc3[C@@]23C[C@@H](C(=O)OC)N(S(=O)(=O)c2c(C)noc2C)C3=N1,7.5%,.,.,-0.7%[11.4 µM]
Cc1cccc(N=Cc2[nH]c3ccc(Br)c(Cl)c3c2O)c1,-1.2%,.,.,-1.4%
COc1ccccc1CN=Cc1[nH]c2ccc(Br)c(Cl)c2c1O,7.08µM*,?,-20.4%,-22.4%
SMILES,IMPase Li inh,IMPase inh,ALOX15B inhib,ALOX12 inhib
Cc1cc(=O)c2c(O)c(O)ccc2o1,-1.3%[38.3 µM],11.4,-15.9%,-24.5%
CCOC(=O)CNC(=O)O[C@@H]1C(=O)c2cc(Br)ccc2O[C@H]1c1cccc(OC)c1,2.5%,.,.,.
COc1ccc(NC(=O)c2c(NC(=O)c3ccc(Br)cc3)sc3c2CCCC3)cc1,.,-2.8,.,.
Cc1ccc(-c2nc(NC(=O)CSc3nnc(C)s3)ns2)cc1,14.1µM*,-13.9,-3.7%,-12.7%
O=C(COC(=O)c1cc(-c2cccs2)nc2ccccc12)NCc1ccco1,7.94µM*,-14.2,?,?
COc1cccc(NC(=O)CSc2nc3c(c(-c4ccco4)c2C#N)CCCC3)c1,11.2µM*,3.2,-18.8%,4.6%
CCOC(=O)c1c(-c2ccc(C)cc2)csc1NC(=S)NC(=O)c1ccccc1,17.8%[38.3 µM],17.0[1.84 µM],-19.0%[11.4 µM],?
COc1ccc(CCNC(=S)Nc2cc(C)ccc2C)cc1,39.5%[38.3 µM],0.9,25.1µM*,7.94µM*
CC[C@H]1C(c2cccc(Cl)c2)=NN(c2ccccc2)[C@@H]1CO,22.4µM*,.,?,?
CCc1nnc(NC(=O)CSc2nc3cc4c(cc3cc2CC)OCCO4)s1,-20.5%[38.3 µM],6.4[1.84 µM],-3.3%[11.4 µM],3.7%
C/C(=N\NC(=S)NCCc1ccccc1)c1cccs1,3.8%,.,.,3.98µM*
CCOCC(=O)O,-1.2%,.,4.4%,0.3%
CCc1ccc(NC(=O)CSc2nc3cc(C(=O)OC)ccc3c(=O)n2CC2CCCO2)cc1 (centres undefined),14.1µM*,0.3,-8.8%,-4.7%
Cc1ccccc1Nc1oc(-c2ccccc2)nc1-c1ccccc1,26.0%,.,.,2.0%
CN(C)C1C(=O)C(C(N)=O)C(=O)C2(O)C(=O)C3C(=O)c4c(O)ccc(Cl)c4C(O)C3CC12 (centres undefined),10µM*,.,-1.2%[0.0915 µM],-2.2%[0.00818 µM]
CCOC(=O)C1Oc2ccccc2C(c2ccccc2)=C1C(C)=O (centres undefined),19.8%,.,-13.6%[0.0915 µM],-0.6%[0.00818 µM]
N#Cc1cc(Oc2cccc3cccnc23)c(-n2nnc3ccccc32)cc1C#N,.,10.7,?,10µM*
OCCN1CCN(C(c2cccs2)c2ccc3cccnc3c2O)CC1 (centres undefined),-2.6%[38.3 µM],15.2,-18.3%,14.1µM*
COc1ccc2cc(-c3cc(C(=O)O)c4ccccc4n3)ccc2c1,10µM*,-13.2,?,-5.3%
CN(C)C(=O)[C@]1(C)C[C@H]1[C@H](NC(=O)CNC(=O)[C@@H]1CCCN1C(=O)[C@]1(C)C[C@H]1[C@H](NC(=O)OCc1ccccc1)c1ccccc1)c1ccccc1,-4.4%,.,0.4%,-0.1%
CCNc1ncc2nc(-c3cc(F)cc(F)c3)c(=O)n(C)c2n1,-14.4%,.,-2.3%,.
CC1(C(=O)O)NCCc2cc(O)c(O)cc21 (centres undefined),8.9%,.,.,.
COc1ccc(CCN2C(=O)C(O)=C(C(=O)c3ccco3)C2c2cccs2)cc1OC (centres undefined),6.31µM*,?,-1.1%,-5.1%
CCN1/C(=C2\OC(=S)N(C)C2=O)Sc2ccccc21,11.2µM*,-7.2,-3.7%,2.2%
CCOC(=O)c1sc2nc(C3CC3)cc(-c3ccc(F)cc3)c2c1N,11.2µM*,-6.7,18.4%,-11.3%
CN1CCN(c2ncc3nc(-c4ccc(F)cc4)c(=O)n(Cc4cccs4)c3n2)CC1,38.0%,.,-8.2%,.
Cc1cccc(NC(=O)c2sc3nc(-c4ccccc4)cn3c2C)n1,7.5%,0.7,3.0%,-1.1%
COc1cccc([C@@H]2Oc3ccc(OC)cc3[C@H](O)[C@H]2O)c1,17.7%,.,.,.
C[C@@H](O)CCC[C@H](O)/C=C/[C@@H]1[C@@H](C/C=C\CCCC(=O)O)[C@@H](O)C[C@H]1O,9.1%,.,.,0.3%
